Many of the other results were omitted from the sample, so hits are more common in it than they were.
ROC1-CUL1 inh = human ROC1-CUL1 E3 ligase inhibition | P62877+Q13616 | in vitro K48 di-Ub FRET, acceptor:donor ratio, 45 min | 140,000 tested, 0.6% active | AID 1347404 | inhibition, % at 10 µM; in the data active means inhibition above about 25%
* hit, by the source's call.

SMILES | ROC1-CUL1 inh
O=C(Sc1ccc(Cl)cc1)c1ccc(Cl)cc1Cl | -2
COc1cccc(N2CC(NC(=O)/C=C\c3ccc(OC)c(OC)c3)CC2=O)c1 (configuration not stated) | -13
CCc1cccc2c(/C=C3\C(=O)NC(=S)N(Cc4ccco4)C3=O)cn(CC(N)=O)c12 | 74*
O=[N+]([O-])c1cc(C=Nc2c(Cl)cc(Cl)c(N=Cc3cc([N+](=O)[O-])c(O)cc3O)c2Cl)c(O)cc1O | 108*
COc1ccc2occ(C(=O)c3coc4ccc(OC)cc34)c2c1 | 1
COc1ccc(Cl)cc1C(=O)Nc1nc(-c2ccc(C)c(C)c2)cs1 | 7
Cc1ccc(Oc2cccc(N3C(=O)c4ccc(Oc5cccc([N+](=O)[O-])c5)cc4C3=O)c2)cc1C | -4
O=C(NC(NCC12CC3CC(CC(C3)C1)C2)(C(F)(F)F)C(F)(F)F)c1cccc(Cl)c1 | 3
O=C(CN1C(=O)c2cccc3cccc1c23)Nc1ccc2c(c1)OCO2 | 1
CCOC(=O)c1c(C)sc(-c2c(-c3cc(C)ccc3C)[nH]c3c2c(=O)n(C)c(=O)n3C)c1O | 22
Cc1ccc(N(C)C(=O)c2cccnc2)c(C(=O)O)c1 | 0
O=C1NN(c2cccc(Cl)c2)C(=O)/C1=C\c1cc(Br)ccc1O | 3
Cc1ccc(-c2cc(C(F)(F)F)n3nc(C(=O)NCc4cn(-c5ccccc5)nc4-c4ccccc4)cc3n2)cc1C | 5
Cc1cccc(NC(=O)c2sc3nc(-c4cc5ccc(O)cc5oc4=O)[nH]c(=O)c3c2C)c1 | 63*
O=C1N=c2ccccc2=C1c1sc(Nc2ccc(O)cc2)nc1O | 32*
O=C1C=CC(Br)=CC(C(=O)/C=C/c2ccc(F)cc2)C1=O (configuration not stated) | 11
CCCCN1C(=O)C(=C/C=C/c2ccco2)C(=O)N(CCCC)C1=S | 31*
C=CCn1c(COc2ccccc2)nnc1SCC(=O)Nc1ccc(C)cc1 | 4
CCN=C1CC=CC=C(C(=O)/C=C/c2cc(OC)ccc2OC)C1=O | 8
CCOC(=O)c1c(-c2ccco2)csc1NC(=O)CSc1cc(C)c2ccccc2n1 | 91*
N#CC1=C(c2ccco2)C2CCCCC2=NC1=S (configuration not stated) | 1
CC(C)(C)c1ccc(S(=O)(=O)Nc2ccc(Cl)cc2Cl)cc1 | -2
CCCCCCOc1cc(/C=C/C(=O)O)c(OCCCCCC)cc1/C=C/C(=O)O | 89*
CNCc1cn(C2CCN(C(=O)c3ccc4ncccc4c3)CC2)nn1 | 7
O=C(c1ccc2nc3ccccc3c(=O)n2c1)N1CCN(c2ccccc2F)CC1 | 5
SMILES | ROC1-CUL1 inh
O=C1C(Cl)=C(N2CCN(Cc3ccccc3)CC2)C(=O)c2ccccc21 | 104*
O=C1Nc2ccccc2C(=O)C1N1CCOCC1 (configuration not stated) | 0
CCCCSc1ccc([N+](=O)[O-])cc1[N+](=O)[O-] | 9
COc1ccc(C2=C(C#N)C(=S)N=C(C3CC3)C2)cc1 | -1
CCN1C(=O)/C(=C/c2cc(OC)c(OCC(=O)O)cc2Br)SC1=Nc1ccc(OC)cc1 | 7
O=C(O)c1cc2ccoc2cc(C(=O)O)c1=O | 100*
CC1=NN(c2ccc(Cl)c(Cl)c2)C(=O)/C1=C/c1ccc(C)cc1 | -8
O=S(=O)(Cc1ccccc1F)Nc1cccnc1 | 4
Nc1c(C=C2C=Nc3ccccc32)c(=O)nc2sc(C(F)(F)F)nn12 | -4
COc1ccc2c(c1)C(O)(C(F)(F)F)C(=O)O2 (configuration not stated) | -3
Cc1ccc(CS(=O)(=O)Nc2c(C)cccc2C)cc1 | 2
CN1C(=O)/C(=C/c2ccc(-c3ccc(C(=O)O)cc3)o2)SC1=Nc1ccc(C(=O)O)cc1 | 29*
Cc1cccc(N2C(=O)/C(=C/c3cccn3-c3ccc(Cl)cc3)C(=O)NC2=S)c1C | -2
CCOC(=O)c1ccc(NN2C(=O)c3ccc(Br)cc3C2=O)c([N+](=O)[O-])c1 | -4
O=C1NC(=O)N(c2ccc(Cl)cc2)C(=O)/C1=C\c1c2ccccc2cc2ccccc12 | 6
CN(CC1COCCO1)C(=O)Cn1ncc(N(C)C)cc1=O (configuration not stated) | -4
Cc1ccc2nsnc2c1S(=O)(=O)Nc1ccccc1Br | -1
Cc1ccc(-c2ccccc2)n1-c1ccc(Cl)c(C(=O)O)c1 | 1
O=C1NN(c2ccc(Br)cc2)C(=O)/C1=C\C=C\c1ccco1 | 4
Cc1ccccc1SCc1n[nH]c(=S)n1Cc1ccccc1 | 5
CN(C)/C=C/c1nnnn1-c1ccc(-c2ccccc2)cc1 | 3
COc1ccc(C(=O)Cc2nnc(C)s2)cc1 | -9
Cc1cccc(OCC(=O)NNC(=O)CCCCC(=O)NNC(=O)COc2cccc(C)c2)c1 | 2
O=C(CSc1nnnn1-c1ccccc1)Nc1ccc(OC(F)(F)F)cc1 | 7
O=C(/C=C/c1ccco1)NCc1cccc(CNC(=O)/C=C/c2ccco2)c1 | 97*
SMILES | ROC1-CUL1 inh
CCOc1ccc(N2C(=O)/C(=C/c3cccn3-c3cccc(C(=O)O)c3)C(=O)NC2=S)cc1 | 19
Cn1cccc1/C=N/Nc1nncc(-c2ccccc2)n1 | 4
CC(=O)c1ccccc1-c1ccccc1C(C)=O | 13
COc1ccc(Cc2nc3ccc(C(=O)NCC4CCCCO4)cc3o2)cc1 (configuration not stated) | 4
COc1cc(/C=C2/C(=O)N(c3ccc(Cl)c(Cl)c3)N=C2C)cc(OC)c1O | 2
CSc1cc(-c2ccccc2)nc(N)n1 | 5
COC(=O)CN1C(=O)S/C(=C/c2cc(Br)c(Sc3ccc(Cl)cc3)o2)C1=O | 4
CC(C)NS(=O)(=O)c1cccnc1Cl | -12
O=C(O)c1ccc(N2C(=O)/C(=C/c3ccc4c(c3)OCO4)SC2=S)cc1 | 26*
O=C1S/C(=C\c2cc(Br)c(O)c(Br)c2)C(=O)N1Cc1ccc(F)cc1 | 31*
Cc1ccc(C2C(C)C(N3CCC(C(=O)NCc4ccc(N(C)C)cc4)CC3)NS2(=O)=O)cc1C (configuration not stated) | -8
O=C(NC(=S)Nc1ccc(S(=O)(=O)N2CCc3ccccc32)cc1)c1cccs1 | -7
O=C1NN(c2cccc(Cl)c2)C(=O)/C1=C/c1cc(I)cc(I)c1O | 1
O=C(Oc1ccccc1)n1c(=O)oc2cc(S(=O)(=O)N3CCCCC3)ccc21 | 0
N=C1/C(=C/c2ccc(-c3ccccc3)o2)C(=O)N=C2SC(C(F)(F)F)=NN12 | 60*
CCOc1ccc(NS(=O)(=O)CC)cc1 | 0
CN(C)S(=O)(=O)N1CCC(C(=O)Nc2ccc(F)cc2)CC1 | -8
O=C1CC(=O)c2sc3nc(-c4cccs4)cc(-c4ccc(F)cc4)c3c2N1 | 26*
CC(=O)COc1ccc2c(C)c(CC(C)C)c(=O)oc2c1 | 4
Cn1c(SCCc2ccccc2)nc2c(c1=O)C1(CCCC1)Cc1ccccc1-2 | -5

Screening results (PubChem)
